Records with an inconclusive call do not appear. Activity calls are given as the source filed them. How the source made its calls, unless noted: active means hit-call score of the fitted dose curve at least 0.9, where 1 is the maximum; inconclusive means response in the unintended direction; inactive means score below 0.9.
What was measured:
[1] = read-out: Thyroid Hormone Responsive (THRSP), THRSP (gene 7069); assay: LTEA_HepaRG_THRSP: Life Technologies and Expression Analysis (LTEA) Assay for Thyroid Hormone Responsive (THRSP) using HepaRG (AID 2283536; active means hit-call score of the fitted dose curve at least 0.9, where 1 is the maximum; inactive means score below 0.9); details: mRNA level, 48 h; actives raise or lower the signal
Procedure, shortened: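 mRNA induction or loss relative to 0.5% DMSO vehicle was fitted bidirectionally across an eight-point curve whose highest exposure was 100 uM. Human HepaRG liver cells received chemicals in duplicate over 48 h before RNA extraction.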

[2] = read-out: Cellular tumor antigen p53 (Homo sapiens) (UniProt P04637); assay: LTEA_HepaRG_TP53: Life Technologies and Expression Analysis (LTEA) Assay for Tumor Protein P53 (TP53) using HepaRG (AID 2283537; active means hit-call score of the fitted dose curve at least 0.9, where 1 is the maximum; inactive means score below 0.9); details: mRNA level, 48 h; actives raise or lower the signal
Procedure, shortened: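 Differentiated HepaRG cells in serum-free induction medium exposed 48 h in duplicate to 8 half-log concentrations, top 100 uM, 0.5% DMSO. TP53 mRNA by TaqMan qRT-PCR (Fluidigm), normalized to ACTB, GAPDH, POLR2A; fitted bidirectionally versus DMSO.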

[3] = read-out: UDP glucuronosyltransferase (UGT1A1), UGT1A1 (gene 54658); assay: LTEA_HepaRG_UGT1A1: Life Technologies and Expression Analysis (LTEA) Assay for UDP glucuronosyltransferase (UGT1A1) using HepaRG (AID 2283538; active means hit-call score of the fitted dose curve at least 0.9, where 1 is the maximum; inactive means score below 0.9); details: mRNA level, 48 h; actives raise or lower the signal
Procedure, shortened: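 HepaRG cells, 0.5% DMSO vehicle, 48 h exposure in serum-free induction medium to 8-point half-log series topping at 100 uM, in duplicate. UGT1A1 mRNA by Fluidigm qRT-PCR, normalized to ACTB/GAPDH/POLR2A; bidirectional fit versus DMSO.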

[4] = read-out: UDP glucuronosyltransferase (UGT1A6), UGT1A6 (gene 54578); assay: LTEA_HepaRG_UGT1A6: Life Technologies and Expression Analysis (LTEA) Assay for UDP glucuronosyltransferase (UGT1A6) using HepaRG (AID 2283539; active means hit-call score of the fitted dose curve at least 0.9, where 1 is the maximum; inactive means score below 0.9); details: mRNA level, 48 h; actives raise or lower the signal
Procedure, shortened: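 Expression was quantified by TaqMan qRT-PCR on Fluidigm arrays with ACTB/GAPDH/POLR2A normalization and bidirectional fitting against 0.5% DMSO. HepaRG cells (~100,000/well) were treated in duplicate for 48 h at eight half-log concentrations up to 100 uM in serum-free induction medium.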

[5] = read-out: X-box binding protein 1 (XBP1), XBP1 (gene 7494); assay: LTEA_HepaRG_XBP1: Life Technologies and Expression Analysis (LTEA) Assay for X-box binding protein 1 (XBP1) using HepaRG (AID 2283540; active means hit-call score of the fitted dose curve at least 0.9, where 1 is the maximum; inactive means score below 0.9); details: mRNA level, 48 h; actives raise or lower the signal
Procedure, shortened: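 XBP1 transcript by qRT-PCR (housekeeping-normalized: ACTB, GAPDH, POLR2A) after 48 h chemical treatment of HepaRG cells, 8-point half-log series topping at 100 uM, vehicle 0.5% DMSO. Gain and loss of signal fitted relative to DMSO.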

[6] = LTEA_HepaRG_LDH_cytotoxicity: Cytotoxicity Assessment in the Life Technologies and Expression Analysis (LTEA) Assay (AID 2283563);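 on AC50: LDH activity released into spent culture medium as a marker of cell death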
Procedure, shortened: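 LDH release into culture medium read after 48 h chemical treatment of HepaRG cells. Duplicate wells, eight-point half-log series topping at 100 uM, 0.5% DMSO vehicle and baseline.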

[7] = TOX21_p53_BLA_p2_viability: Viability Assessment in the Tox21 HCT-116 p53 Agonism Beta-lactamase Assay, Phase 2 (AID 2283591);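 further: compound exposure lasted 16 h at 37 °C; actives lower the ATP signal meaning cytotoxicity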
Procedure, shortened: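 Cytotoxicity readout: CellTiter-Glo ATP luminescence, 30 min at room temperature, after the beta-lactamase read. Cells were HCT116 exposed 16 h at 37C to compounds pin-transferred at 217-fold dilution from DMSO stocks.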

[8] = target: Cellular tumor antigen p53 (Homo sapiens) (UniProt P04637); assay: TOX21_p53_BLA_p2_ratio: Tox21 HCT-116 p53 Agonism Beta-lactamase Assay, Ratio, Phase 2 (AID 2283592)
Procedure, shortened: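 Gain-of-signal p53 agonism was scored from the beta-lactamase FRET ratio (460/530 nm, 405 nm excitation) in HCT116 cells treated 16 h at 37C, 5% CO2, with DMSO serving as negative control and baseline.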

[9] = target: Cellular tumor antigen p53 (Homo sapiens) (UniProt P04637); assay: TOX21_p53_BLA_p3_ratio: Tox21 HCT-116 p53 Agonism Beta-lactamase Assay, Ratio, Phase 3 (AID 2283596)
Procedure, shortened: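 HCT116 p53-bla cells (4000/well) given compound in DMSO (217-fold dilution) after 5 h, incubated 16 h at 37C. CCF4-AM substrate 2 h at room temperature; 460/530 nm emission ratio, gain fitted against DMSO.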

[10] = target: Cellular tumor antigen p53 (Homo sapiens) (UniProt P04637); assay: TOX21_p53_BLA_p5_ratio: Tox21 HCT-116 p53 Agonism Beta-lactamase Assay, Ratio, Phase 5 (AID 2283599)
Procedure, shortened: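 Beta-lactamase reporter ratio (blue 460 nm over green 530 nm, 405 nm excitation) after 2 h CCF4-AM loading, in HCT-116 cells exposed 16 h at 37 C to compounds pinned at 217-fold dilution. Increases relative to DMSO baseline scored.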

[11] = TOX21_p53_BLA_p5_viability: Viability Assessment in the Tox21 HCT-116 p53 Agonism Beta-lactamase Assay, Phase 5 (AID 2283600)
Procedure, shortened: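 After the 460/530 nm beta-lactamase measurement, the wells received an ATP-detection luciferase reagent; signal was read 30 min later at RT. Compound treatment lasted 16 h on cells pre-incubated 5 h post-seeding.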

[12] = target: Cellular tumor antigen p53 (Homo sapiens) (UniProt P04637); assay: TOX21_p53_BLA_p4_ratio: Tox21 HCT-116 p53 Agonism Beta-lactamase Assay, Ratio, Phase 4 (AID 2283601)
Procedure, shortened: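 Signal is the blue/green (460nm/530nm) ratio of cleaved versus uncleaved CCF4-AM substrate, read after 2 h substrate loading. Cells were HCT116 carrying the p53-responsive beta-lactamase reporter, dosed 16 h at 37C, 5% CO2; CellTiter-Glo measured in parallel.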

[13] = Tanguay_ZF_120hpf_MORT_legacy: (Legacy) Oregon State University Tanguay Lab 120 Hour Post-fertilization zebrafish Assay for Mortality (AID 2283633);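 on AC50: fitted as increase in binary mortality versus DMSO negative control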
Procedure, shortened: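 Static waterborne exposure from 6 to 120 hpf at 28C of single dechorionated wild-type (5D) embryos per well, 0.64% DMSO final. Death recorded present/absent by brightfield at 24 and 120 hpf.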

[14] = Tanguay_ZF_120hpf_EYE_legacy: (Legacy) Oregon State University Tanguay Lab 120 Hour Post-fertilization zebrafish Assay for Eye Malformation (AID 2283636)
Procedure, shortened: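 Read-out is binary presence or absence of eye malformation, scored by brightfield microscopy at 120 hpf. Single larvae were exposed from 6 hpf in embryo medium containing 0.64% DMSO, with DMSO as baseline.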

[15] = Tanguay_ZF_120hpf_YSE_legacy: (Legacy) Oregon State University Tanguay Lab 120 Hour Post-fertilization zebrafish Assay for Yolk Sac Edema (AID 2283634);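 on AC50: actives raise the incidence of yolk sac edema above the DMSO baseline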
Procedure, shortened: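 Presence or absence of yolk sac edema was recorded at 120 hpf in surviving larvae. These were wild-type Tropical 5D embryos, chorion removed at 4 hpf, held in static exposure at 28C from 6 hpf with 0.64% DMSO vehicle.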

[16] = Tanguay_ZF_120hpf_AXIS_legacy: (Legacy) Oregon State University Tanguay Lab 120 Hour Post-fertilization zebrafish Assay for Body Axis Malformation (AID 2283635);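 further: potency for an increased fraction of larvae scored with body axis malformation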
Procedure, shortened: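 Binary scoring of axis defects at 120 hpf under brightfield, fitted positive versus DMSO. Tropical 5D embryos, chorion removed by pronase at 4 hpf, were singly exposed in sealed, dark plates at 28C from 6 hpf; DMSO 0.64% final.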

[17] = Tanguay_ZF_120hpf_SNOU_legacy: (Legacy) Oregon State University Tanguay Lab 120 Hour Post-fertilization zebrafish Assay for Snout Malformation (AID 2283637)
Procedure, shortened: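 Snout malformation read as a yes/no call on brightfield images of 120 hpf larvae (Tropical 5D strain). Static exposure began at 6 hpf on dechorionated embryos in 0.64% DMSO, with gain of signal analysed versus DMSO controls.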

[18] = TOX21_p53_BLA_p4_viability: Viability Assessment in the Tox21 HCT-116 p53 Agonism Beta-lactamase Assay, Phase 4 (AID 2283597);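 further: hits lower the luminescence signal meaning cytotoxicity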
Procedure, shortened: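 Following a 16 h exposure at 37C, the treated HCT116 wells were first read for the FRET ratio. They were then lysed with CellTiter-Glo, and ATP luminescence was recorded after 30 min at room temperature.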

Measured: AC50

Sequence of Cellular tumor antigen p53 (Homo sapiens) (P04637 whole entry, looked up): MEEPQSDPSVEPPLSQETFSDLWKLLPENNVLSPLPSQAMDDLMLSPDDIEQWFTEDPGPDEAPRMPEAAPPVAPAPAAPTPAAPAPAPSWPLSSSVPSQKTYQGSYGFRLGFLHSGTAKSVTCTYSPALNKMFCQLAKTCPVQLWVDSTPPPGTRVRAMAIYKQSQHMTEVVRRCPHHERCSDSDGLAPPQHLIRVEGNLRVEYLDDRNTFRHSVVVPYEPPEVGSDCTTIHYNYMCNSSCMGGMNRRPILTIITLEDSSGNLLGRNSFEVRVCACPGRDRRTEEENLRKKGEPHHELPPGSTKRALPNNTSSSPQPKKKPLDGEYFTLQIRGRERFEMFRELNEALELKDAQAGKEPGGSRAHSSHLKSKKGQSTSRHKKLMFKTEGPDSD

Oc1ccccc1Cl
not listed: [15] | [16] | [17] | [18]
inactive: all other assays above

O=C(N[C@H](c1ccccc1)[C@@H]1CN2CCC1CC2)c1c(Cl)ccc(C(F)(F)F)c1Cl
active: [3] 63.8 µM | [4] 68.2 µM | [5] 73.9 µM | [6] 51.9 µM | [12] 127 µM | [13] 26.7 µM | [16] 1.27 µM
not listed: [9] | [14] | [18]
inactive: all other assays above

CNC(=O)Oc1cccc2c1OC(C)(C)C2
active: [3] 3.38 µM | [16] 6.79 µM | [17] 43.9 µM
not listed: [18]
inactive: all other assays above

COc1cc(C=O)cc2c1[C@H](COC(N)=O)[C@]1(OC(C)=O)ON2C[C@H]2[C@@H]1N2C(C)=O
active: [3] 24.6 µM | [6] 1.54 µM | [8] 0.249 µM | [9] 0.56 µM | [10] 0.546 µM | [12] 0.304 µM | [16] 51.3 µM | [17] 21.6 µM
not listed: [11]
inactive: all other assays above

Oc1ccc2ccc3cccc4ccc1c2c34
active: [13] 35.6 µM | [15] 13.7 µM | [16] 13.1 µM | [14] 44.9 µM | [17] 44.2 µM
inactive: all other assays above

CC(C)(C)OOC(C)(C)CCC(C)(C)OOC(C)(C)C
not listed: [9] | [16] | [18]
inactive: all other assays above

c1ccc(NNc2ccccc2)cc1
not listed: [11] | [16] | [18]
inactive: all other assays above
